# Among all 320,000 compounds or so, about 8,000 (2.5%) were called active. Rule as the data show it: active = activation above about 47%; inactive = the rest. What follows is part of a selection rich in actives, with near analogues and random picks from the rest.
# Biological target: Aryl hydrocarbon receptor (Homo sapiens) (UniProt P35869)
# Experiment: AHR activators, primary screen, cell-based, luminescence, luciferase reporter, human (AID 2796);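 also: 0% = vehicle wells and 100% = reference agonist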
# Details: AHR-responsive luciferase reporter cells, at 5 µM, hits give high values
# Aryl hydrocarbon receptor (Homo sapiens), sequence (P35869 whole entry, looked up): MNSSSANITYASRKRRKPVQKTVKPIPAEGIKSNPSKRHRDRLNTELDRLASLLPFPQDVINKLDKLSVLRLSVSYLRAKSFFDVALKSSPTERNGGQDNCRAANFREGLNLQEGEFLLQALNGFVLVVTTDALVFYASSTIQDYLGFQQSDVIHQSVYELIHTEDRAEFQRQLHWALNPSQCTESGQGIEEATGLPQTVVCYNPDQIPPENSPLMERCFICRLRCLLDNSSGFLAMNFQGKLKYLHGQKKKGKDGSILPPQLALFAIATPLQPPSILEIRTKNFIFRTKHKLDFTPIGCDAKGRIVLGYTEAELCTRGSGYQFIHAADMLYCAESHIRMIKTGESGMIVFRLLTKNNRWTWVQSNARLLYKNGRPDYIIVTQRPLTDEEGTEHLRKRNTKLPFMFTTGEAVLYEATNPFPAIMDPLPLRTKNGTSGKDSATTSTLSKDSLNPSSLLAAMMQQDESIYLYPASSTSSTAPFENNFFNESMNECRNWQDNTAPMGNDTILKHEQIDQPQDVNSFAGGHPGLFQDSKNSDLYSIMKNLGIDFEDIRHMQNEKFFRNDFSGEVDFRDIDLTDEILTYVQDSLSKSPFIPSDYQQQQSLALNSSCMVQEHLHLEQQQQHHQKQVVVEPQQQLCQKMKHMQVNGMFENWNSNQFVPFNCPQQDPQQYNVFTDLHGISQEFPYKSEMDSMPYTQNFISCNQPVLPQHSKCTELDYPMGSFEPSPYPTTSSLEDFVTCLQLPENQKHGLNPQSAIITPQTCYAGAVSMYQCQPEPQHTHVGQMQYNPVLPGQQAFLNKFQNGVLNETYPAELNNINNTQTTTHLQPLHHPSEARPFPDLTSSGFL
row,SMILES,activation
1,Cc1ccc(C(=O)N/C(=C\c2cn(S(=O)(=O)N(C)C)c3ccccc23)C(=O)N2CCCC2)cc1,0.25% (inactive)
2,CN1CCN(C(CNS(=O)(=O)c2cccs2)c2cccnc2)CC1 (stereo not given),0.06% (inactive)
3,O=C(Cc1ccc([N+](=O)[O-])cc1)Nc1ccc(C(=O)N2CCOCC2)cc1,0.42% (inactive)
4,CN(C)c1ccc(CNC2C3CC4CC(C3)CC2C4)cc1 (stereo not given),1.86% (inactive)
5,COc1cccc(NC(=O)CSc2nnc(-c3cccnc3)o2)c1,29.8% (inactive)
6,Cc1cc(S(=O)(=O)Nc2ccc(C(=O)NCC(c3ccco3)N3CCCC3)cc2)ccc1F (stereo not given),2.37% (inactive)
7,CN(C)c1nc(NN)nc(Nc2ccc(F)cc2)n1,76.4% (active)
8,Cc1ccccc1Nc1nnc(SCC(=O)c2cc3ccccc3o2)s1,26.2% (inactive)
9,N#C/C(=C(/O)COC(=O)COc1ccc(Cl)cc1)c1nc2ccccc2[nH]1,24.9% (inactive)
10,COc1ccc(/C=N/Nc2cc(N3CCOCC3)nc(C)n2)c(OC)c1,69.5% (active)
11,CCCNC(=O)COc1coc(CN2CCN(Cc3ccccc3)CC2)cc1=O,1.71% (inactive)
12,CC(Oc1ccc(-c2ccccc2)c(F)c1)c1ccn(S(=O)(=O)c2cccc3ccccc23)n1 (stereo not given),0.53% (inactive)
13,O=[N+]([O-])c1ccc2oc(-c3cccc(O)c3)nc2c1,78% (active)
14,CC(C)CNS(=O)(=O)c1ccc(C(=O)Nc2ccc3c(c2)OCO3)cc1,9.22% (inactive)
15,COc1ccccc1N1CCN(C(=O)Cn2nnc(-c3cccs3)n2)CC1,4.18% (inactive)
16,O=C(CSc1nc(O)c(Cc2ccccc2)c(=O)[nH]1)Nc1nc2c(s1)CCCC2,1.1% (inactive)
17,O=C1/C(=C\Nc2ccccc2)CCN1c1ncccn1,66.5% (active)
18,COc1cccc(OC)c1C(=O)Nc1nnc(C(C)C)s1,15.7% (inactive)
19,C/C(=N\Nc1ncc(Cl)cc1Cl)c1ccc(S(=O)(=O)NCc2ccco2)cc1,29.9% (inactive)
20,COc1cccc2cc(C(N)=O)/c(=N\NC(=O)c3ccccc3)oc12,8.63% (inactive)
21,O=C(Cc1c(F)cccc1Cl)Nc1ccc(-n2cnnn2)cc1,0.09% (inactive)
22,COc1ccccc1NC(=O)C1=C(C)NC2=C(C(=O)CCC2)C1c1ccc(C)o1 (stereo not given),102% (active)
23,CC(=O)NS(=O)(=O)c1ccc(NC(=O)/C=C/c2ccccc2Cl)cc1,7.35% (inactive)
24,C/C(=N\NC(=O)c1ccc2ccccc2c1)c1cccnc1,32.5% (inactive)

row,SMILES,activation
1,c1ccc(-c2nnc(SCc3nc4ccccc4[nH]3)o2)cc1,59.8% (active)
2,CCN(CC)S(=O)(=O)c1ccc(Cl)c(C(=O)NC(C)C(c2cccs2)N2CCCC2)c1 (stereo not given),1.85% (inactive)
3,O=C(CCn1c(=S)[nH]c2cc3c(cc2c1=O)OCO3)NCc1ccc(Cl)cc1,-0.55% (inactive)
4,CN(C(=O)Cn1nnc(-c2ccc(F)cc2)n1)C1CCS(=O)(=O)C1 (stereo not given),-0.41% (inactive)
5,O=c1[nH]c(=S)[nH]c2[nH]c(=S)[nH]c12,0% (inactive)
6,Cn1c(=O)c2c(SCC(=O)N3CCOCC3)nc(C3CC3)nc2n(C)c1=O,7.71% (inactive)
7,CCCNC(=O)N1CCC(c2ccc3c(c2)OCO3)CC1,1.31% (inactive)
8,CCCN1C(=O)C(NC(C)=O)c2cc(OC)ccc21 (stereo not given),0.18% (inactive)
9,NC(=O)C1=C[C@@H](c2csc3ccccc23)C[C@@H](OCc2ccc(CO)cc2)O1,-0.11% (inactive)
10,O=C(COC(=O)c1ccc([N+](=O)[O-])cc1Cl)NC(=O)c1ccccc1,0.29% (inactive)
11,O=C(O)c1cccc2c1C(=O)N(C1CCCC1)C2,-3.11% (inactive)
12,Cc1ccnc(-n2sc3ccccc3c2=O)n1,98.3% (active)
13,O=C(Nc1ccc(C(F)(F)F)cc1)c1cccc(-n2cnnn2)c1,102% (active)
14,CCOC(=O)N1CCN(C(=O)c2cc3c(-c4ccc(Cl)cc4)nn(C)c3s2)CC1,89.2% (active)
15,O=C(NCCCNc1ccc([N+](=O)[O-])cc1Cl)c1ccccc1F,-0.83% (inactive)
16,O=c1oc2c(Cl)cc(Cl)cc2cc1-c1nnc(Nc2ccccc2F)s1,10.5% (inactive)
17,CN(CC(=O)NCc1ccncc1)S(=O)(=O)c1ccc(Br)cc1,5.25% (inactive)
18,CCSc1ccccc1C(=O)Nc1ccc2c(c1)OCO2,80.8% (active)
19,Cc1ccc(Cl)cc1NC(=O)C1CCN(S(C)(=O)=O)CC1,7.96% (inactive)
20,CCNC(=O)c1sccc1-n1cccc1,0.75% (inactive)
21,O=C(C[n+]1cc(Br)cc2ccccc21)c1ccc(F)cc1,58.6% (active)
22,COC(=O)c1ccc(C(NC(=O)OCc2ccccc2)/C(C)=C/[C@@H](C)C(=O)NCc2ccc(OC)c(OC)c2)cc1 (stereo not given in full),6.4% (inactive)
23,CC(C)C(=O)Nc1c(O)c2ccccc2[nH]c1=O,-0.12% (inactive)
24,Cn1cccc1C(=O)NC(=O)COC(=O)Cc1coc2ccc3ccccc3c12,16.2% (inactive)

row,SMILES,activation
1,Cc1ccc(-c2noc(CSc3nnnn3-c3ccccc3)n2)cc1,8.65% (inactive)
2,O=C(Nc1ccccc1Cl)N1CCN(c2ccc3nncn3n2)CC1,-1.87% (inactive)
3,COCCNC(=S)N(CCc1c(C)[nH]c2ccc(C)cc12)Cc1cccnc1,20.1% (inactive)
4,Cc1ccc(C(=O)OC2=CC(=O)CC(C)(C)C2)cc1,3.37% (inactive)
5,Cc1ccc(S(=O)(=O)NC(C)C(=O)NCc2ccc(Cl)cc2)cc1 (stereo not given),0.98% (inactive)
6,COc1cccc(-n2c(SCC(=O)NC3CCCCC3)nc3n[nH]c(C)c3c2=N)c1,104% (active)
7,COc1ccc(/C=N/n2nnnc2N)cc1OC,9.89% (inactive)
8,CCOC(=O)c1cc(NC(=O)c2ccc(Cl)cc2)c(=O)oc1-c1ccccc1,-1.16% (inactive)
9,COc1ccc(C(=O)N(C)CC(O)c2ccccc2)cc1OC1CCN(C(C)=O)CC1 (stereo not given),2.56% (inactive)
10,Cc1ccc(NC(=O)COC(=O)CNC(=O)c2ccc(Cl)cc2Cl)cc1S(=O)(=O)N1CCOCC1,-1.57% (inactive)
11,O=C1C2C3C=CC(C4CC34)C2C(=O)N1c1nccs1 (stereo not given),0.87% (inactive)
12,COc1ccc2ccn(C)c2c1,5.22% (inactive)
13,Cc1ccc(S(=O)(=O)N(C)c2ccc(OCC(=O)OCC(=O)N(CC#N)c3ccccc3)cc2)cc1,-1.55% (inactive)
14,CCCOc1ccc(Cl)cc1Nc1nc(NCCO)nc(N2CCCC2)n1,12.8% (inactive)
15,O=C(Cn1nnc(N2CCCCC2)n1)c1ccc(Cl)c(Cl)c1,-3.18% (inactive)
16,COc1cc(/C=N/Nc2nn3cnnc3c3ccccc23)cc(OC)c1OC,38.4% (inactive)
17,COc1ccc(C2NC(=O)c3ccccc3N2)cc1 (stereo not given),102% (active)
18,CC(C)(C)C1CCC(=NNC(=O)c2ccc(Br)o2)CC1 (stereo not given),9.69% (inactive)
19,Cc1cc(C)c(C#N)c(Nc2cccc(Br)c2)n1,19.3% (inactive)
20,Cc1c(C(=O)NCC(c2ccco2)N2CCCC2)oc2ccc(Cl)cc12 (stereo not given),91.5% (active)
21,FC(F)(F)c1cccc(NC(=S)Nc2cccc(Cl)c2)c1,6.14% (inactive)
22,COc1ccc2nc(Nc3nc(-c4cc5ccccc5oc4=O)cs3)sc2c1,56.3% (active)
23,COc1ccc(OC)c(NC(=O)CC(Cc2ccccc2OC)C(=O)O)c1 (stereo not given),-3.53% (inactive)
24,O=C1NC(=O)C(c2ccc(Cl)cc2)N1 (stereo not given),-2.18% (inactive)

row,SMILES,activation
1,CCN(CC)c1ccc(/C=N/NC(=O)c2cnccn2)c(O)c1,22.4% (inactive)
2,CCn1c(=O)c([N+](=O)[O-])c(NCc2ccc3c(c2)OCO3)c2ccccc21,47.1% (active)
3,Cc1ccccc1CN1CCC(C(=O)Nc2ccc(Oc3cccnc3)cc2)CC1,1.47% (inactive)
4,Brc1ccc(-c2nnc(-c3ccccc3)o2)o1,70.7% (active)
5,CCn1nc(C)c(/C=N/NC(=O)Cc2ccc(Cl)cc2)c1C,56.2% (active)
6,CO/N=C/c1ccc(N2CCN(C(=O)c3cccc(Cl)c3)CC2)c([N+](=O)[O-])c1,-0.18% (inactive)
7,O=C(CC1NCCc2ccccc21)Nc1cccc(Cl)c1 (stereo not given),8.99% (inactive)
8,CCN(CCCNC(=O)CSc1cc(=O)n(C)c2cc(Cl)ccc12)Cc1ccccc1,-0.33% (inactive)
9,Cc1cc2oc3ccc(NCCC4CCCN4C)cc3c(=O)c2cc1C (stereo not given),2.97% (inactive)
10,COc1cc(C#Cc2ccc3cc(CCCO)oc(=O)c3c2)cc(OC)c1,1.38% (inactive)
11,Cc1occc(=O)c1OCc1c(Cl)cccc1Cl,2.86% (inactive)
12,CC(C)n1ncc2c(C(=O)NCc3ccccc3CN(C)C)cc(C3CC3)nc21,2.81% (inactive)
13,CN=c1scc(-c2cc(OC)ccc2OC)n1/N=C/c1c(C)[nH]c2ccccc12,-2.76% (inactive)
14,O=C(Nn1c(-c2ccc(Cl)cc2)nc2ccccc2c1=O)c1cccnc1Cl,104% (active)
15,CC1CN(C(=O)c2ccc3c(c2)OCO3)OC(c2ccccc2)O1 (stereo not given),3.64% (inactive)
16,O=C(Nc1nnc(C2CC2)s1)c1cc(Cl)sc1Cl,63.3% (active)
17,O=C(O)c1ccccc1-c1ccccc1C(=O)NCCc1ccccc1,-1.22% (inactive)
18,COc1ccccc1-c1nnc(NC(=O)c2cccc(N3C(=O)CCC3=O)c2)o1,33.9% (inactive)
19,S=C1NC(c2ccccc2)=NCN1c1ccc(Br)cc1,1.57% (inactive)
20,O=C(Nc1cccn(Cc2ccccc2Cl)c1=O)NC1CCCCC1,-0.61% (inactive)
21,CC(C)N(C(=O)CSc1nnc(NC2CC2)s1)c1ccccc1,7.53% (inactive)
22,CCC1CCc2c(sc(NC(C)=O)c2C#N)C1 (stereo not given),1.29% (inactive)
23,COc1cc(/C=C/C(=O)Nc2ccc(OC)c(S(=O)(=O)N3CCOCC3)c2)ccc1OCC#N,-0.9% (inactive)
